Test results as given in PubChem BioAssay AID1850 (Southern Research Specialized Biocontainment Screening …, 2009).
About 1,000 (0.32%) of roughly 310,000 compounds were called active. How the calls were made is not given here. These entries were drawn from the full list. Potency and affinity values are given separately.

test: PhoP regulon inhibitors, Salmonella typhi PhoP promoter GFP reporter, confirmatory (AID 1850); details: fluorescence, 4 h, at 50 µM, stronger effect = higher value;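 further: 0% = induced wells with vehicle and 100% = uninduced wells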

Row | SMILES | inhibition
1 | COc1cc(C)c(CN2CCC(n3nccc3NC(=O)C3CCOC3)CC2)cc1C (stereo not given) | -6.02% (inactive)
2 | CC(C)N1CC(C(=O)Nc2ccc(C#N)cc2)CC1=O (stereo not given) | -2.49% (inactive)
3 | Cc1cc(Cl)ccc1OCC(=O)n1cc(C(=O)c2cc(Cl)ccc2O)cn1 | -8.17% (inactive)
4 | Cc1ncc(CC(=O)n2cc(C(=O)c3cc(F)ccc3O)cn2)s1 | 23.5% (inactive)
5 | O=C(NCCc1ccccc1)c1nccc2ccccc12 | 3.49% (inactive)
6 | COCCC(=O)N1CCC(Oc2ccc(C(=O)N3CCC[C@H]3CO)cc2)CC1 | -1.9% (inactive)
7 | CCOC(=O)C1CCCN(C2CCN(Cc3nc(Cc4ccccc4)no3)CC2)C1 (stereo not given) | -4.46% (inactive)
8 | O=C(O)c1cc(S(=O)(=O)NC(CO)C(O)c2ccc([N+](=O)[O-])cc2)ccc1Br (stereo not given) | 5.04% (inactive)
9 | CS(=O)(=O)c1ccc(C(=O)NC(Cc2ccccc2)c2ccccc2)cc1 (stereo not given) | 2.4% (inactive)
10 | Cc1ccc(NC(=S)NC(CO)C(O)c2ccc([N+](=O)[O-])cc2)cc1 (stereo not given) | 8.81% (inactive)
11 | CS(=O)(=O)c1ccc(C(=O)NCc2ccccc2F)cc1 | 2.01% (inactive)
12 | Cc1ccc(-n2nc(C(=O)NN)c(C)c(C#N)c2=O)cc1Cl | -0.01% (inactive)
13 | CCOC(=O)N1CCC(NC(=O)c2ccccc2C(=O)O)CC1 | 2.93% (inactive)
14 | CCN(CC)S(=O)(=O)c1ccc(C)c(NC(=O)COc2ccc3c(C)cc(=O)oc3c2)c1 | -6.3% (inactive)
15 | CCCn1nnc(NC(=O)c2ccc([N+](=O)[O-])cc2Cl)n1 | -8.6% (inactive)
16 | Fc1ccc(-c2nc3ccccn3c2NCc2ccc3c(c2)OCO3)cc1 | -6.33% (inactive)
17 | Clc1ccc(CNCCC2=CCCCC2)cc1 | -4.93% (inactive)
18 | Cc1ccc(CNC(=O)C(=O)NCCC2=CCCCC2)cc1 | -20.6% (inactive)
19 | Cc1ccc(NC(=S)NCCC2=CCCCC2)cc1 | -0.73% (inactive)
20 | O=C(NCCC1=CCCCC1)C(=O)NCc1ccccc1 | -1.97% (inactive)
21 | CC(C)[C@H](NC(=O)c1ccccc1Cl)C(=O)OCc1cc([N+](=O)[O-])cc2c1OCOC2 | -4.37% (inactive)
22 | O=C(O)CCC(=O)Nc1nc2nccc(-c3ccccc3)n2n1 | -7.87% (inactive)
23 | CCOc1cc(/C=C2/C(=N)N3N=C(C)SC3=NC2=O)ccc1OS(=O)(=O)c1ccc(C)cc1 | 18.2% (inactive)
24 | O=C(Nc1cc2c3c(c1)CC(=O)N3CCC2)c1ccc(Br)o1 | 2.71% (inactive)
25 | CCNC(=S)NNC(=O)c1cc(-c2cccc(OCC)c2)nc2ccccc12 | 10.8% (inactive)
26 | O=C(CCc1ccccc1)NNC(=O)c1ccccc1Br | -5.24% (inactive)
27 | CCNc1ccc(C2(O)C(=O)c3ccccc3C2=O)cc1 | -8.28% (inactive)
28 | O=[N+]([O-])c1ccc(Cl)c2cccnc12 | -13% (inactive)

Row | SMILES | inhibition
29 | O=[N+]([O-])c1cc2cccnc2c2ncccc12 | -13.3% (inactive)
30 | Clc1cc2cccnc2c2ccccc12 | -17.8% (inactive)
31 | O=[N+]([O-])c1ccc(O)c2cccnc12 | 2.39% (inactive)
32 | O=[N+]([O-])c1cccc2c(Cl)ccnc12 | 5.29% (inactive)
33 | Oc1c(I)cc(I)c2cccnc12 | 8.57% (inactive)
34 | Cc1ccc([N+](=O)[O-])c2cccnc12 | -3.26% (inactive)
35 | Oc1ccc(F)c2cccnc12 | 8.36% (inactive)
36 | Cc1oc2cc3oc(=O)c(CC(=O)NCC(=O)N[C@@H](C(=O)O)c4ccccc4)c(C)c3cc2c1C | 3.13% (inactive)
37 | Cc1ccccc1OCC(=O)Nc1nc2ccccc2[nH]1 | 9.79% (inactive)
38 | COc1cccc(CN2CCNC(=O)C2CC(=O)N2CCOc3ccccc3C2)c1OC (stereo not given) | -0.13% (inactive)
39 | O=c1cc(-c2ccccc2)nc(SCCOc2ccccc2Cl)[nH]1 | 3.72% (inactive)
40 | Cc1ccc(C(=O)Nc2cccnc2)cc1S(=O)(=O)N1CCCC1 | -5.54% (inactive)
41 | O=c1[nH]c(=S)[nH]c(O)c1N=Nc1ccc2c(c1)OCO2 | -4.29% (inactive)
42 | Cc1ccc(Cl)cc1N1CCN(C(=O)Cc2ccc(-n3c(=O)[nH]c4ccsc4c3=O)cc2)CC1 | 2.93% (inactive)
43 | O=C1Nc2ccccc2/C1=C/c1ccccc1F | -2.26% (inactive)
44 | O=C(c1nc2ccccn2c1CN1CCN(c2ccccc2O)CC1)N1CCCC1 | -2.41% (inactive)
45 | OC(C#CCN1CCCCC1)c1ccccc1 (stereo not given) | -17.1% (inactive)
46 | Cc1ccc(NC(=O)CSc2ncccc2C(=O)Oc2cccc([N+](=O)[O-])c2)cc1Cl | -7.7% (inactive)
47 | CCOc1ccc(S(=O)(=O)NCCC(=O)NCc2cccnc2)cc1 | 9.15% (inactive)
48 | C#CCOCCOCCOCCNc1nc(N2CCN(C(=O)CCCCCCCCCCNC(=O)[C@H](CCCCN)n3cc(CCO)nn3)CC2)nc(N2CCN(C(=O)CCCCCCCCCCNC(=O)[C@@H]([C@H](C)O)n3cc(C)nn3)CC2)n1 | -15.8% (inactive)
49 | C#CCOCCOCCOCCNc1nc(N2CCN(C(=O)CCCCCCCCCCNC(=O)[C@@H](CCC(=O)O)n3cc(CCCCCN)nn3)CC2)nc(N2CCN(C(=O)CCCCCCCCCCNC(=O)[C@H]([C@@H](C)CC)n3cc(CCCCCN)nn3)CC2)n1 | -8.02% (inactive)
50 | C#CCOCCOCCOCCNc1nc(N2CCN(C(=O)CCCCCCCCCCNC(=O)[C@H]([C@@H](C)CC)n3cc(CCCCCN)nn3)CC2)nc(N2CCN(C(=O)CCCCCCCCCCNC(=O)[C@H](CCCCN)n3cc(CCCC(=O)O)nn3)CC2)n1 | -21.1% (inactive)
51 | C#CCOCCOCCOCCNc1nc(N2CCN(C(=O)CCCCCCCCCCNC(=O)[C@H]([C@@H](C)CC)n3cc(CCCCCN)nn3)CC2)nc(N2CCN(C(=O)CCCCCCCCCCNC(=O)[C@@H]([C@H](C)O)n3cc(C)nn3)CC2)n1 | 60.5% (inactive)
52 | CCC(Oc1ccc(C)cc1)C(=O)Nc1ccc2c(c1)n(C)c(=O)n2C (stereo not given) | -3.92% (inactive)
53 | CCNC(=O)CC1SC(=Nc2cccc3ccccc23)N(C)C1=O (stereo not given) | -5.94% (inactive)
54 | CCN(CC(=O)NC(=O)Nc1ccccc1F)Cc1ccccc1 | -3.48% (inactive)
55 | CCN1CCN(C(=O)CCCn2c(C)c3cnn(-c4ccccc4)c(=O)c3c2C)CC1 | -6.37% (inactive)
